Source: PubChem BioAssay (Tox21)
A number with no mark means an inactive call. Activity calls are given as the source filed them. Calls come from the whole dose curve; as a rule, active = well fitted activation curve with a large enough effect in the repeat runs; inconclusive = weak or mixed curves; inactive = flat fitted curve, though single readings scatter.

Experiment: A CellTox Green Cytotoxicity Assay to monitor cytotoxicity in HepG2 cells - 0 hour (AID 1224882); note: nearly all actives have a fitted effect of over 35% in size
Settings: CellTox Green fluorescence; series mostly up to 76.8 µM; cytotoxicity: at the top concentration
From the text: National Center for Advancing Translational Sciences [NCATS]
NIH Chemical Genomics Center [NCGC]
U.S. Environmental Protection Agency [EPA]
National Institutes of Environmental Health Sciences [NIEHS]
National Toxicology Program [NTP]
Cell-based models are critical for drug discovery. Determining the natural cytotoxic effects resulting from test compounds is an essential research activity. A CellTox Green Cytotoxicity Assay to monitor cytotoxicity in real time of continues cell culture during 40 hours of the compound treatment was used to screen Tox21 10K library compounds in HepG2 cells. CellTox Green Cytotoxicity Assay is a nonlytic, homogeneous, biofluorescent method to measure cytotoxicity in cell culture after experimental manipulation. The assay system uses a proprietary asymmetric cyanine dye that is excluded from viable cells but preferentially stains the dead cell's DNA. […] Viable cells produce no appreciable increases in fluorescence. Therefore, the fluorescence signal produced by the binding interaction with dead cell DNA is proportional to cytotoxicity.
The mixture of HepG2 cell suspension and reagents were dispensed at 600cells/6 ul/well in 1536-well tissue culture treated black solid bottom plates using a Multidrop dispenser. After the assay plates were incubated at a 37 C/5% CO2 incubator for 5 hours, 23 nL of compounds dissolved in DMSO, positive and negative controls was transferred to the assay plate by a pintool work station. The plates were incubated at 37 C for 40 hours. The fluorescence intensity were measured at 0h, 8h, 16h, 24h, 32h and 40h time points using ViewLux plate reader during compound treatment.
% is set by controls: 0 for no effect and ±100 for the full control effect.

Structure (SMILES)	cytotoxicity	Potency
CCCCCCCCCO	-5.26%	
CN1CCC(OC(c2ccccc2)c2ccccc2)CC1	-14.7% [at 35.3 µM]	
CC[C@H](C)[C@H](N)C(=O)O	-9.76% [at 35.3 µM]	
CCC(C)N(C)C(=O)c1cc2ccccc2c(-c2ccccc2Cl)n1 (stereo not given)	-0.224% [at 35.3 µM]	
S=C(S)NCCNC(=S)S	-7.65%	
Cc1ccccc1N=Nc1ccc(N=Nc2c(O)ccc3ccccc23)c(C)c1	-9.25% [at 35.3 µM]	
CC(C)(C)c1ccc(S)cc1	-5.97%	
CC1=CCC(C(C)C)C=C1 (stereo not given)	1.17%	
CN(C)CC[C@@H](c1ccc(Br)cc1)c1ccccn1	-3.47% [at 35.3 µM]	
N[C@H]1C(O)O[C@H](CO)[C@H](O)[C@@H]1O (stereo not given in full)	-5.33%	
CC(C)(C)c1cc(O)c(C(C)(C)C)cc1O	-2.85%	
C=CC[N+]1([C@H]2C[C@H]3[C@@H]4CC[C@H]5C[C@H](OC(C)=O)[C@@H](N6CCCCC6)C[C@]5(C)[C@H]4CC[C@]3(C)[C@H]2OC(=O)CC)CCCCC1	-12.3% [at 35.3 µM]	
O=C(O)C1CCC(C(=O)O)CC1 (stereo not given)	-3.72%	
CCN(CC)CCOc1ccc2c(c1)C(=O)c1cc(OCCN(CC)CC)ccc1-2	0.16% [at 35.3 µM]	
CCN(CCO)CCCC(C)Nc1ccnc2cc(Cl)ccc12 (stereo not given)	10% [at 6.97 µM]	
N#Cc1cc2ccccc2c2ccccc12	-8.63%	
C=C(C)C(=O)OCCOc1ccccc1	-0.755%	
Cc1cc(NC(=O)C(=O)O)cc(C)c1Oc1ccc(O)c2c1CCC2	-11.6%	
Cn1sccc1=O		inactive
CCOC(=O)CC(=O)c1cc(F)c(Cl)nc1Cl	-11.8%	

Structure (SMILES)	cytotoxicity	Potency
C[C@H](CCC(=O)O)[C@H]1CC[C@H]2[C@@H]3[C@H](O)C[C@@H]4C[C@H](O)CC[C@]4(C)[C@H]3CC[C@]12C	-0.542%	
C[Si](C)O[Si](C)(C)O[Si](C)(C)O[Si](C)C	0.492%	
CCOC(=S)SSC(=S)OCC	-0.592%	
COCCO	-0.306%	
C#CCOC(=O)[C@@H](C)Oc1ccc(Oc2ncc(Cl)cc2F)cc1	0.0528%	
CCCCCCCCC(CO)CCCCCC (stereo not given)	-0.336%	
CCCCOC(O)CC (stereo not given)	0.604%	
CCCCCCCCCCCCCCCBr	-0.607% [at 35.3 µM]	
CC1CCc2cc(F)cc3c(=O)c(C(=O)O)cn1c23 (stereo not given)	-1.63% [at 35.3 µM]	
COC(Cc1ccccc1)OC	-5.37%	
COc1ccc(C(C)=O)cc1	0.0509%	
Cc1ccc(C(C)c2ccc(C)c(C)c2)cc1C	0.252%	
CC(=O)/C(C)=C/C1C(C)=CCCC1(C)C (stereo not given)	14%	
O=[N+]([O-])c1cc[n+]([O-])cc1	2.07%	
O=C(/C=C/c1ccc(O)c(O)c1)O[C@@H]1C[C@](O)(C(=O)O)C[C@@H](O)[C@H]1O	-12%	
CCCCCCCCN(C)C	-8.78%	
C=CC(=O)OCC(C)OCC(C)OCC(C)OC(=O)C=C (stereo not given)	-0.555%	
CCCCCOC(=O)COc1cc(N2C(=O)C3=C(CCCC3)C2=O)c(F)cc1Cl	-1.6%	
CC(C)CCCC(C)CCO (stereo not given)	-0.557%	
CN(C)CC/C=C1\c2ccccc2COc2ccccc21	-4.87% [at 35.3 µM]	
